Source: PubChem BioAssay AID1159580 (chemical genetic matrix, 2015)
Hit rate of the full screen: of about 5,500 compounds, about 2,000 (36%) were called active. Inconclusive results (about 18%) are left out. Rule as the data show it: active = normalized growth mostly below about 0.91 (no sharp cut-off); inconclusive = no clear call, values can overlap the other calls; inactive = mostly above about 0.92. Some of the results follow.

Test: chemical genetic growth profiling, strain panel (AID 1159580);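 also: tested at 20 µM; growth read once vehicle control cultures reached saturation at 30 °C; 1 = growth at the plate median or of vehicle wells; lower values mean less growth of the strain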
Settings: growth OD

Measured: normalized growth

C[C@@H]1CC[C@H]2C(C)(C)C3CC12CC[C@@]3(C)O (some centres not stated)
inactive: S. cerevisiae deletion strains, locus YJR066W, strain TOR1, stronger effect = lower value 0.975 | S. cerevisiae deletion strains, locus YKL009W, strain mrt4, stronger effect = lower value 0.893 | S. cerevisiae deletion strains, locus YKL068W, stronger effect = lower value 1.01 | S. cerevisiae deletion strains, locus YKL085W, strain MDH1 (second series), stronger effect = lower value 0.961 | S. cerevisiae deletion strains, locus YKL085W, strain MDH1, stronger effect = lower value 0.961 | S. cerevisiae deletion strains, locus YKL190W, strain CNB1, stronger effect = lower value 1.01 | S. cerevisiae deletion strains, locus YKR001C, strain vps1, stronger effect = lower value 0.933 | S. cerevisiae deletion strains, locus YKR026C, strain gcn3, stronger effect = lower value 0.994 | S. cerevisiae deletion strains, locus YKR091W, strain srl3, stronger effect = lower value 0.934 | S. cerevisiae deletion strains, locus YLL001W, strain dnm1, stronger effect = lower value 0.949 | S. cerevisiae deletion strains, locus YLR039C, strain RIC1, stronger effect = lower value 0.849 | S. cerevisiae deletion strains, locus YLR058C, strain SHM2, stronger effect = lower value 1 | S. cerevisiae deletion strains, locus YLR102C, strain apc9, stronger effect = lower value 0.989 | S. cerevisiae deletion strains, locus YLR113W, strain HOG1, stronger effect = lower value 0.968 | S. cerevisiae deletion strains, locus YLR262C, strain YPT6, stronger effect = lower value 0.841 | S. cerevisiae deletion strains, locus YLR268W, strain sec22, stronger effect = lower value 0.961 | S. cerevisiae deletion strains, locus YLR342W, strain FKS1 (second series), stronger effect = lower value 0.886 | S. cerevisiae deletion strains, locus YLR370C, strain arc18, stronger effect = lower value 0.92 | S. cerevisiae deletion strains, locus YLR371W, strain rom2, stronger effect = lower value 0.915 | S. cerevisiae deletion strains, locus YLR384C, strain iki3, stronger effect = lower value 0.988 | S. cerevisiae deletion strains, locus YML016C, strain PPZ1, stronger effect = lower value 1.01 | S. cerevisiae deletion strains, locus YML032C, strain rad52, stronger effect = lower value 0.917 | S. cerevisiae deletion strains, locus YML124C, strain tub3, stronger effect = lower value 0.99 | S. cerevisiae deletion strains, locus YMR078C, strain ctf18, stronger effect = lower value 0.998 | S. cerevisiae deletion strains, locus YMR129W, stronger effect = lower value 1.01 | S. cerevisiae deletion strains, locus YMR223W, strain ubp8, stronger effect = lower value 0.952 | S. cerevisiae deletion strains, locus YMR307W, strain GAS1, stronger effect = lower value 0.707 | S. cerevisiae deletion strains, locus YNL067W, strain RPL9B, stronger effect = lower value 0.987 | S. cerevisiae deletion strains, locus YNL183C, strain NPR1, stronger effect = lower value 0.976 | S. cerevisiae deletion strains, locus YNL250W, strain rad50, stronger effect = lower value 0.956 | S. cerevisiae deletion strains, locus YNL271C, strain bni1, stronger effect = lower value 0.938 | S. cerevisiae deletion strains, locus YNL307C, strain MCK1, stronger effect = lower value 0.977 | S. cerevisiae deletion strains, locus YNL322C, strain KRE1 (second series), stronger effect = lower value 0.971 | S. cerevisiae deletion strains, locus YNR049C, strain mso1, stronger effect = lower value 1 | S. cerevisiae deletion strains, locus YOL006C, strain TOP1, stronger effect = lower value 0.982 | S. cerevisiae deletion strains, locus YOL012C, strain htz1 0.706 | S. cerevisiae deletion strains, locus YOL147C, strain pex11, stronger effect = lower value 0.965 | S. cerevisiae deletion strains, locus YOR061W, strain CKA2, stronger effect = lower value 0.958 | S. cerevisiae deletion strains, locus YOR069W, strain VPS5, stronger effect = lower value 0.998 | S. cerevisiae deletion strains, locus YOR080W, strain dia2, stronger effect = lower value 0.967 | S. cerevisiae deletion strains, locus YOR136W, strain idh2, stronger effect = lower value 0.959 | S. cerevisiae deletion strains, locus YOR144C, strain elg1, stronger effect = lower value 0.972 | S. cerevisiae deletion strains, locus YOR184W, strain ser1, stronger effect = lower value 0.9 | S. cerevisiae deletion strains, locus YOR231W, strain MKK1, stronger effect = lower value 0.986 | S. cerevisiae deletion strains, locus YOR316C, strain cot1, stronger effect = lower value 0.987 | S. cerevisiae deletion strains, locus YPL240C, strain hsp82, stronger effect = lower value 0.952 | S. cerevisiae deletion strains, locus YPL241C, strain CIN2, stronger effect = lower value 1.02 | S. cerevisiae deletion strains, locus YPL256C, strain CLN2, stronger effect = lower value 0.969 | S. cerevisiae deletion strains, locus YPR119W, strain clb2, stronger effect = lower value 1 | S. cerevisiae deletion strains, locus YPR141C, strain kar3, stronger effect = lower value 0.991 | S. cerevisiae deletion strains, locus YPR163C, strain tif3, stronger effect = lower value 0.993 | S. cerevisiae deletion strains, locus YPR167C, strain met16, stronger effect = lower value 0.981 | S. cerevisiae deletion strains, strain wtn01, stronger effect = lower value 0.926 | S. cerevisiae strains, strain wild type, stronger effect = lower value 0.965
active: S. cerevisiae deletion strains, locus YKL160W, strain elf1, stronger effect = lower value 0.813 | S. cerevisiae deletion strains, locus YLL026W, stronger effect = lower value 0.747 | S. cerevisiae deletion strains, locus YLL041C, strain sdh2, stronger effect = lower value 0.926 | S. cerevisiae deletion strains, locus YLR027C, strain aat2, stronger effect = lower value 0.781 | S. cerevisiae deletion strains, locus YLR221C, strain rsa3, stronger effect = lower value 0.745 | S. cerevisiae deletion strains, locus YLR258W, strain gsy2, stronger effect = lower value 0.831 | S. cerevisiae deletion strains, locus YLR262C, strain YPT6 (second series), stronger effect = lower value 0.549 | S. cerevisiae deletion strains, locus YLR320W, strain mms22, stronger effect = lower value 0.628 | S. cerevisiae deletion strains, locus YLR330W, strain CHS5, stronger effect = lower value 0.876 | S. cerevisiae deletion strains, locus YLR342W, strain FKS1, stronger effect = lower value 0.861 | S. cerevisiae deletion strains, locus YLR357W, strain rsc2, stronger effect = lower value 0.754 | S. cerevisiae deletion strains, locus YLR418C, strain cdc73, stronger effect = lower value 0.824 | S. cerevisiae deletion strains, locus YML120C, strain ndi1, stronger effect = lower value 0.786 | S. cerevisiae deletion strains, locus YMR058W, strain fet3, stronger effect = lower value 0.891 | S. cerevisiae deletion strains, locus YMR125W, strain sto1, stronger effect = lower value 0.83 | S. cerevisiae deletion strains, locus YMR205C, strain PFK2, stronger effect = lower value 0.697 | S. cerevisiae deletion strains, locus YMR231W, strain pep5, stronger effect = lower value 0.878 | S. cerevisiae deletion strains, locus YNL071W, strain lat1, stronger effect = lower value 0.616 | S. cerevisiae deletion strains, locus YNL209W, strain ssb2, stronger effect = lower value 0.869 | S. cerevisiae deletion strains, locus YNL233W, strain BNI4, stronger effect = lower value 0.83 | S. cerevisiae deletion strains, locus YNL248C, strain rpa49, stronger effect = lower value 0.879 | S. cerevisiae deletion strains, locus YNL298W, strain CLA4, stronger effect = lower value 0.884 | S. cerevisiae deletion strains, locus YNR052C, strain pop2, stronger effect = lower value 0.865 | S. cerevisiae deletion strains, locus YOR001W, strain rrp6, stronger effect = lower value 0.81 | S. cerevisiae deletion strains, locus YOR070C, strain gyp1, stronger effect = lower value 0.813 | S. cerevisiae deletion strains, locus YOR083W, strain WHI5, stronger effect = lower value 0.743 | S. cerevisiae deletion strains, locus YOR106W, strain vam3, stronger effect = lower value 0.713 | S. cerevisiae deletion strains, locus YOR265W, strain rbl2, stronger effect = lower value 0.916 | S. cerevisiae deletion strains, locus YOR270C, strain vph1, stronger effect = lower value 0.618 | S. cerevisiae deletion strains, locus YOR290C, strain snf2, stronger effect = lower value 0.784 | S. cerevisiae deletion strains, locus YPL051W, strain arl3, stronger effect = lower value 0.707 | S. cerevisiae deletion strains, locus YPL078C, strain atp4, stronger effect = lower value 0.837 | S. cerevisiae deletion strains, locus YPL106C, strain sse1, stronger effect = lower value 0.654
